Compound activity as filed in PubChem.
Compounds with a hit are over-represented: about 1.7% of the library has one in this group of screens.
GLP-1R agonist: GLP-1 receptor (human) agonism; P43220; HEK293 GLP-1R CRE-luciferase, luminescence, 4-6 h; cells express a hypersensitive GLP-1R form; AID 624172; Potency, µM (doses to about 45.6 µM), without a hit: at the highest dose activation, hits mostly activators; 0.007% of 380,000 active; further: % of control where 0% means no effect
Target sequence (P43220 whole entry, looked up): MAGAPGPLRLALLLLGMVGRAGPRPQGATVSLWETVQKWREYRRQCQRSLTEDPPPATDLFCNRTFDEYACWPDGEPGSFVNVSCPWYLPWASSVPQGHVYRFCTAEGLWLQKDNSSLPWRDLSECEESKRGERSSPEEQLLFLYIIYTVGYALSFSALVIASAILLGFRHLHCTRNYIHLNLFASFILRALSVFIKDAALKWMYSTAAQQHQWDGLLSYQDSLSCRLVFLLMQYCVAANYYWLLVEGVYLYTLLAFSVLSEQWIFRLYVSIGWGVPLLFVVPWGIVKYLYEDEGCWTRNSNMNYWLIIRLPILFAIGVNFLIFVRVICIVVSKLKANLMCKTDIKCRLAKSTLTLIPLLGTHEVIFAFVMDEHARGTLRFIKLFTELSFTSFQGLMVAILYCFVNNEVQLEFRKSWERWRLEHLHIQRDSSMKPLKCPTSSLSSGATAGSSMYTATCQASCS
GLP1R inv ag: acts as inverse agonist at human GLP-1 receptor; 1.6% of 410,000 active; HEK293 GLP-1R CRE-luciferase, luminescence, 24 h; GLP-1R form is constitutively active; P43220; Potency, µM (top dose mostly 38.3 µM), inactives show at the highest dose activity change, negative = inhibition, most hits filed as inhibitors; further: on the % scale 0 is the no-effect control and ±100 the full control effect; nearly all actives have a fitted effect of over 55% in size
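Assay principle: reduced luminescence from a cAMP-responsive reporter in HEK293 cells co-expressing a constitutively active GLP-1R. Conditions: 24 hr compound incubation, 37 deg C, 5% CO2.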
GLP1R cytotox: cytotoxicity counter-screen for GLP-1 receptor inverse agonists; HEK293 cAMP-luciferase reporter cells, luminescence, 24 h; Potency, µM (doses to about 38.3 µM), for the others: at the top dose activity change, negative = inhibition, hits mostly inhibitors; 0.13% of 410,000 active; AID 624418;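 further: loss of luciferase light is scored as toxicity; on the % scale 0 is the no-effect control and ±100 the full control effect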
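Quantitative HTS format, 1536 wells, 200 cells/uL seeded. Compounds: 23 nL, 24 h, 37 °C. Detection: luciferase reagent, luminescence at 12 min RT; decreased signal taken as cytotoxic.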
PTHR1 ag: PTHR1 (human) receptor agonism. Q03431. HEK293 GP2 PTHR1 cells, GloSensor cAMP luminescence, 1 h. Potency, µM (titrated, usually from 115 µM), for inactives: top-dose activation, actives largely listed as activators. 0.075% of 410,000 active. AID 743266; further: nearly all actives have a fitted effect of over 55% in size
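HEK-293-derived GP2 cells expressing PTHR1 and a GloSensor cAMP reporter, 3,000/well, plated overnight, given luciferin plus IBMX (each 0.5 mM as added) for 1 h at 37 °C, then compound for 1 h at 37 °C. Luminescence was read after 15 min at room temperature.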
* hit, by the source's call; i = inactive; u = inconclusive; x = not tested or not shown; [ ] = remark or other dose. The call rests on the fitted dose curve; in most records, active means well fitted curve in the direction sought with a large enough effect; inconclusive means small, poorly fitted or top-dose-only effect, or another doubt; inactive means no such curve, though single readings can be large; an effect the other way counts as inactive or inconclusive. Potency means the concentration at half of the fitted maximal effect.

SMILES | GLP-1R agonist | GLP1R inv ag | GLP1R cytotox | PTHR1 ag
CCCN1CCC(N(CCc2ccccc2)Cc2ccccc2)CC1 | 8% | u | -5% | i
CCc1cccc(NC(=O)C2CCCN(S(=O)(=O)c3cccs3)C2)c1 (centres undefined) | 18% | 10µM* | -12% | -15%
COc1ccc(NC(=O)C2C(c3ccccc3)C2(Cl)Cl)cc1 (centres undefined) | -3% | 10µM* | -8% | -27%
CCOc1ccc(-c2cc(CCCC(=O)NCCc3ccc(SC)cc3)no2)cc1 | 2% | 3% | -9% | -20%
COc1ccc(CNC(=O)c2cnc(N3CCCC3)nc2C)cc1 | x | -69% | -38% | -2%
CC(=O)c1cccc(N(C(=O)Cn2nnc3ccccc32)C(C(=O)NCc2ccccc2)c2ccc(F)cc2)c1 (centres undefined) | x | -6% | -4% | 16%
CCOc1ccc(CNCc2c(C(=O)O)c(C)n(Cc3ccc(F)cc3Cl)c2C)cc1 | x | 3% | 0% | i
COc1ccc(-c2cc(C3CCN(CC(O)C(F)(F)F)CC3)[nH]n2)cc1 (centres undefined) | -5% | -23% | 11% | -23%
CC(C)(C)N1C(=O)[C@H]2[C@@H](c3ccc(Br)cc3)N3C(=O)N(c4cccc(F)c4)C(=O)[C@@]3(Cc3ccccc3)[C@H]2C1=O | 0% | u | 11% | -5%
CN1C(CSCC(F)(F)F)Nc2cc(Cl)c(S(N)(=O)=O)cc2S1(=O)=O (centres undefined) | -4% | x | x | x
O=[N+]([O-])c1cccnc1N1CCC(c2cc(-c3ccc(Cl)cc3Cl)n[nH]2)CC1 | -1% | 5µM* | -22% | i
Cc1ccc(OCC(=O)Nc2c(C(=O)c3ccc(Cl)cc3)oc3ccccc23)cc1C | x | 7% | -7% | -7%
CCN(CC)c1ccc(NC(=O)C2CC3CCC2C3)cc1 (centres undefined) | 0% | 7.9µM* | -15% | 0%[57.5 µM]
COc1ccc(-c2cnc(C)o2)cc1S(=O)(=O)Nc1ccc(OC(F)(F)F)cc1 | x | u | -4% | i
CCOC(=O)C1CCCN(C(=O)c2[nH]c3ccccc3c2Sc2ccc(Cl)cc2)C1 (centres undefined) | x | 11µM* | u | -31%
CCOc1cc(C(=O)NCC(c2ccc(N(C)C)cc2)N2CCOCC2)cc(OCC)c1OCC (centres undefined) | x | 3% | 1% | i
CC(=Nc1ccc(C)cc1)c1sc2ccccc2c1O | -7% | 13µM* | 137% | 11%
CCN(CC)c1ccc(NS(=O)(=O)c2cc(-c3onc(C)c3C)ccc2OC)c(C)c1 | x | -18% | -1% | -15%
COc1ccc(-c2csc3ncnc(Oc4cccc5ccc(C)nc45)c23)cc1 | -2% | 10µM* | -5% | -16%
C/C(=C(/CCOC(=O)C(C)C)SS/C(CCOC(=O)C(C)C)=C(\C)N(C=O)Cc1cnc(C)nc1N)N(C=O)Cc1cnc(C)nc1N | 0% | x | x | x
COC(=O)c1cccc(Nc2c3c(nc4ccccc24)CCC3)c1 | 14% | 7.9µM* | u | -31%
Cn1c(-c2ccccc2)c(/C=N/NC(=O)c2ccc(O)cc2)c2ccccc21 | 12% | 7.1µM* | -20% | -39%
CCc1ccc(N2CCn3c2nc2c3c(=O)n(CCc3ccccc3)c(=O)n2C)cc1 | x | -8% | 6% | 50µM*
Cc1ccc(NC(=S)N=Nc2c(O)n(C)c3ccc(S(=O)(=O)N4CCOCC4)cc23)cc1 | 9% | -7% | 0.63µM* | -12%
COc1ccccc1CNC(=O)c1cn(C)c2ccc(S(=O)(=O)N(C)C3CCCCC3)cc2c1=O | x | 10% | 1% | -1%
SMILES | GLP-1R agonist | GLP1R inv ag | GLP1R cytotox | PTHR1 ag
O=C(CC(c1cccs1)N1Cc2ccccc2C1=O)Nc1ccccc1 (centres undefined) | 3% | -29% | -10% | 2%
OCc1ccnc2c(O)cccc12 | -6% | 8.9µM* | u | -3%
CC(=O)SCC(CC(=O)c1ccc(C)cc1)C(=O)O (centres undefined) | -2% | x | x | x
COCCN1CCC(CNCc2cn[nH]c2-c2ccc(C)c(C)c2)C1 (centres undefined) | 16% | u | -17% | -23%
O=C(c1cc2ccccc2o1)N1CCN(C/C=C/c2ccccc2)CC1 | 9% | 11µM* | 4% | -31%
COCCCNC(=S)N/N=C/c1ccc(O)cc1O | 13% | 32% | 16% | i
